Screens deposited in PubChem BioAssay by The Scripps Research Institute Molecular Screening Center.
MITF inh: inhibitors of human MITF. O75030. AlphaScreen MITF homodimerization, bead proximity signal. inhibition, % at 2.6 µM. actives 0.91% (n = 650,000). AID 1259374; in the data active = inhibition above about 50%;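 note: 0% = vehicle wells with protein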
GPR151 ag: activators of human GPR151. activation, % at 11.2 µM. PathHunter beta-arrestin GPR151 cells, luminescence. AID 1508602. actives 1% (n = 650,000). Q8TDV0; in the data active = activation above about 4.9%;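 note: 0% = median of compound wells and 100% = cells with positive control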
TEAD-YAP block: TEAD-YAP interaction inhibition | inhibition, % at 9.12 µM | actives 1.4% (n = 640,000) | HEK-TIYL cells, TEAD-Gal4/YAP UAS-luciferase luminescence; in the data active = inhibition above about 32%;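 note: 0% = median of test compound wells and 100% = reference inhibitor wells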
FBW7 activator: human FBW7 E3 ligase activation, primary screen; Q969H0; AlphaScreen FBW7–phospho-cyclin E peptide binding, activator screen; normalized activity (activation), % at 26.1 µM; actives 0.13% (n = 650,000); in the data active = normalized activity above about 1.9%;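 note: purified mutant Fbw7 with reduced substrate affinity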
* = called active by the depositor. Sampled rows, rich in hits. Any-hit rate of the full collection: about 3.4%.

SMILES	MITF inh	GPR151 ag	TEAD-YAP block	FBW7 activator
Cc1ccc(/C=N/Nc2ncnc3nc[nH]c23)cc1	9.0	-2.5	29.2	-0.1
O=C1CCCN1CCn1cnc2c(NCc3nc4ccccc4[nH]3)nc(Nc3ccc(-n4ccnc4)cc3)nc21	3.6	0.7	39.4*	-0.1
CCOC(=O)CCN(Cc1ccccc1F)S(=O)(=O)c1ccc(Br)cc1	14.8	-1.0	-8.0	0.2
COc1cc2nc(Oc3ccccc3)nc(Nc3ccccc3)c2cc1OC	0.8	0.5	37.6*	0.0
CCOc1ccc(N(CC(=O)N(C)C)S(=O)(=O)c2ccc(Cl)cc2)cc1	6.5	1.5	4.2	0.0
CN(C)CCNC(=O)c1cc2c(-c3ccc(Cl)cc3)nn(C)c2s1	11.4	-1.3	68.5*	0.8
Cc1ccccc1NC(=O)c1cccc2c1C(=O)c1ccccc1-2	12.1	-0.3	52.7*	-0.2
C=CCNC(=O)/C(=C/c1ccc(OC)cc1)NC(=O)c1ccco1	17.7	1.7	7.7	1.0
Fc1ccc(C2=CC(c3ccc(Cl)cc3)n3nnnc3N2)cc1 (configuration not stated)	-6.5	1.3	-31.3	0.0
CCCCOc1ccc(NC(=O)C(=O)NC)cc1	18.5	-0.5	-7.5	0.8
c1ccc(-n2cnc3c(NC4CC4)nc(Nc4nccc5ccccc45)nc32)cc1	9.3	-2.1	43.3*	0.4
Cn1cccc(C(=O)Nc2ccc(CN3CCN(c4ccccn4)CC3)cc2)c1=O	7.3	-8.6	46.3*	0.1
CCOC(=O)c1cc2cccc(NS(=O)(=O)c3cccs3)c2[nH]1	6.3	-2.2	4.1	0.1
CN1CCN(c2ccnc3c(-c4ccccc4F)cnn23)CC1	-11.7	0.9	66.9*	-0.2
O=C(CNCCN1CCOCC1)Nc1ccc(N2CCCCCC2)cc1	32.0	-0.2	-3.6	-0.2
Cc1ccc(-c2ccc(CN3CCN(C)C(CCO)C3)cc2)o1 (configuration not stated)	2.7	1.7	-14.8	0.0
COC(=O)c1cc(NC(=O)Cn2ccsc2=N)cc(C(=O)OC)c1	11.5	-0.7	2.7	-0.1
O=C(NC1CCCCC1)c1cnc2ccccn12	2.9	0.3	5.5	-0.1
CCN(C(=O)C(=O)Nc1ccc2nc3n(c(=O)c2c1)CCCCC3)c1ccc(OC)cc1	1.6	-0.2	5.3	-0.2
COC(=O)c1ccc(C2Oc3c(OC)cccc3C3CC(c4ccc(OC)cc4)=NN32)cc1 (configuration not stated)	-4.5	-0.7	-43.4	-0.2
CCC1CCCCN1S(=O)(=O)c1ccc(OC)cc1 (configuration not stated)	3.8	0.3	6.8	-0.1
Cc1nnc(NC(=O)CSc2cn(C)c3ccccc23)s1	11.9	1.6	-16.0	0.4
Cc1cc(C(=O)COC(=O)c2ccccc2[N+](=O)[O-])c(C)n1CC(F)(F)F	5.4	-10.7	95.2*	-0.2
Cc1nc(N)sc1C(=O)N/N=C/c1c(Cl)ccc(Cl)c1Cl	15.3	1.1	8.5	2.5*
COc1ccc(C(=O)C[n+]2cccc(Br)c2)cc1	-5.8	0.2	-5.5	-0.1
SMILES	MITF inh	GPR151 ag	TEAD-YAP block	FBW7 activator
CCCCN(C)c1cc(C)c2c(OC)ccc(OC)c2n1	-5.9	2.1	3.8	0.0
O=C1CC(=O)N(Cc2ccco2)C(=O)N1	32.6	1.3	4.7	0.3
CCN(CC)c1ccc(/C=N/NC(=O)c2ccc(F)cc2)c(O)c1	-5.3	-0.7	72.6*	0.0
CC[n+]1c(/C=C/c2ccc(OC)c(OC)c2)ccc2ccccc21	15.0	1.3	58.8*	1.5
COC(=O)C(C)Sc1nc(C2CC2)nc2c1c(=O)n(C)c(=O)n2C (configuration not stated)	-3.3	-0.5	-3.8	0.0
O=C(NCc1ccco1)C1CC12CCN(Cc1nc(-c3ccccc3)cs1)CC2 (configuration not stated)	-0.2	-1.5	55.5*	0.0
CSc1ccc(C(=O)Nc2nnc(-c3ccccc3)o2)cc1	-3.0	-3.2	-3.8	-1.1
CCn1c(C)cc(/C=C2/NC(=O)N(c3ccccc3)C2=O)c1C	1.8	-1.0	33.5*	-0.1
c1ccc2cc(-c3cnc4ccc(NCCCN5CCOCC5)nn34)ccc2c1	-18.8	0.6	-6.3	-0.5
O=C(Nc1cc(Sc2ccc(F)cc2)cc([N+](=O)[O-])c1)c1oc(=O)c2ccccc2c1-c1ccccc1	4.0	-1.9	-4.0	0.1
O=C(N/N=C/c1c(O)ccc2ccccc12)c1ccc(F)cc1	14.3	-1.4	75.6*	-0.2
O=C(O)c1ccccc1Nc1cccc(OCc2ccc3ccccc3n2)c1	11.6	0.2	45.7*	-0.1
CC(Nc1ncnc2ccc(Br)cc12)c1ccccc1 (configuration not stated)	18.6	-0.8	33.6*	0.0
